In all, about 310,000 compounds went through this assay and about 14,000 (4.5%) showed an effect of 50% or more. The effect is printed as a negative number. The sample as a whole holds a higher share of strong results than the screen did.
Target: human ether-à-go-go-related gene (hERG) potassium channel (human, UniProt Q12809)
Test: primary screen, population patch clamp on CHO cells stably expressing hERG; higher = less effect of the substance
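Further: peak tail current of the secondary pulse compared with the same well before compound.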

Chain of human ether-à-go-go-related gene (hERG) potassium channel (Q12809 whole entry, looked up): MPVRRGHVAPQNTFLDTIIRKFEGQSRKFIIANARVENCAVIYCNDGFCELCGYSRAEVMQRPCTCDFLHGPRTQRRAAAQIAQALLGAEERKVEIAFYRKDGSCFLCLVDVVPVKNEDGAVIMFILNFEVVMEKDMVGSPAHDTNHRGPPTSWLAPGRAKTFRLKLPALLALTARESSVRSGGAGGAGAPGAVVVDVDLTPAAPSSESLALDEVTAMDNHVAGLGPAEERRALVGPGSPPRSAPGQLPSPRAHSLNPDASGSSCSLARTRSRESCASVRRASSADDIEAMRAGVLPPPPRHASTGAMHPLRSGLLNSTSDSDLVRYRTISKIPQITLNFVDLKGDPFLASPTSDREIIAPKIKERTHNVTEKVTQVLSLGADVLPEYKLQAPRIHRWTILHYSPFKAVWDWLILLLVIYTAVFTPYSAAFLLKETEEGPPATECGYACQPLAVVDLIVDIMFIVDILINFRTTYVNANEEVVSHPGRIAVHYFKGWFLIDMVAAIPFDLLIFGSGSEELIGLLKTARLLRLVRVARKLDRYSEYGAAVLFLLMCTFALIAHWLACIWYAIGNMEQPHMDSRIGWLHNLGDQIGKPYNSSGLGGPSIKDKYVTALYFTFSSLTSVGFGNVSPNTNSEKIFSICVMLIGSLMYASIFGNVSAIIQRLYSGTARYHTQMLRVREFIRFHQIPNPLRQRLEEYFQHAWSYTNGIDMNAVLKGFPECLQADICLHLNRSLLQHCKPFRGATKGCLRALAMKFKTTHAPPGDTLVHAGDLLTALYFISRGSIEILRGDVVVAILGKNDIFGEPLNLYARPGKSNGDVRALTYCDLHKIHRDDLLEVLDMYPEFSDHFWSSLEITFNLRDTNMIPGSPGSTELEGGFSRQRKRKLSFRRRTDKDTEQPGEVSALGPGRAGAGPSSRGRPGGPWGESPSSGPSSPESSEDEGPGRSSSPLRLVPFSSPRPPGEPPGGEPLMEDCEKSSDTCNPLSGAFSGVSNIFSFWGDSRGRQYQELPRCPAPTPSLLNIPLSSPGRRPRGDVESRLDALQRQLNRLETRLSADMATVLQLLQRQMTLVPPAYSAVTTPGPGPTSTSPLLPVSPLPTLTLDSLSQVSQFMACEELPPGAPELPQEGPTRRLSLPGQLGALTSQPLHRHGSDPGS

Row | SMILES | hERG current change (%, negative = inhibition) at 10uM [%]
1 | COc1ccc(C(=O)Nc2ccc(Cl)cc2F)cc1S(=O)(=O)N1CCCC1 | -48.1
2 | CCOc1ccc2nc(N3CCC(C(=O)N4CCN(c5ccccn5)CC4)CC3)sc2c1 | -45.7
3 | Cc1ccsc1C(=O)NNC(=O)c1csc(N2CCOCC2)n1 | 12.7
4 | Cc1sc2nc(CN3CCOCC3)nc(NS(=O)(=O)c3ccc4c(c3)OCCO4)c2c1C | 6.33
5 | COC(=O)CCC(=O)N1CCCC(N2CCN(c3ccc(OC)cc3)CC2)C1 (stereo not drawn) | -1.47
6 | O=C(CN1CCN(CC(=O)Nc2ccccc2Cl)CC1)Nc1ccc2c(c1)OCCO2 | -68.7
7 | CN(C)CCP(=O)(c1ccccc1)c1ccccc1 | 13.4
8 | COC(=O)C(c1cc(OC)c(O)c(OC)c1)(N1CCNC(C)C1)C(F)(F)F (stereo not drawn) | -9.77
9 | CCOC(=O)c1sc(=S)n(C)c1NC(=O)c1cccc(Br)c1 | 5.67
10 | CN(C)CCNC(=O)c1ccccc1-c1ccccc1 | -1.88
11 | O=C(CN1C(=O)NC2(CCCCCC2)C1=O)NCCc1ccccc1 | 1.14
12 | Cc1cc(S(=O)(=O)Nc2nc(CN3CCOCC3)nc3sc4c(c23)CCCC4)ccc1F | -17.2
13 | CCN(CC(=O)NC(=O)NCc1ccccc1)Cc1nc2ccccc2c(=O)[nH]1 | -12.9
14 | CC(C)Cc1nnc(NC(=O)CN2C(=O)NC3(CC(C)CC(C)(C)C3)C2=O)s1 (stereo not drawn) | -20.5
15 | CN1CCN(Cc2nc(N)nc(Nc3ccc4c(c3)OCCO4)n2)CC1 | -26.1
16 | Nc1n[nH]c(N)c1N=Nc1ccccc1 | 16.7
17 | COc1ccccc1CN1CCN(C(=O)COc2ccccc2)CC1 | -8.47
18 | CCn1cnc2cc(NCc3ccc(C)cc3)ccc21 | -40.4
19 | Cc1cc(C)nc(NC(=O)Cc2ccc([N+](=O)[O-])cc2)c1 | -67.9

Row | SMILES | hERG current change (%, negative = inhibition) at 10uM [%]
20 | CCOc1ccc(C(=O)C2CCN(CC(=O)Nc3nccs3)CC2)cc1 | -68.3
21 | CCn1cc(C(=O)NCCCOC)c(=O)c2cc(S(=O)(=O)N3CCC(C)CC3)ccc21 | -10.3
22 | Cn1c(=O)c(=O)n(C)c2cc(S(=O)(=O)N3CC(=O)N(CCc4ccccc4)C(=O)C3)ccc21 | 19.4
23 | CCN1CCCC1CNCc1ccc(Cl)cc1Cl.Cl (stereo not drawn) | -64.6
24 | [N-]=[N+]=NCCN1CCN(CCc2ccccc2)CCC1=O | 9.16
25 | Cc1ccccc1CN1CCCC(C(=O)Nc2ccccc2Oc2cccnc2)C1 (stereo not drawn) | 0.0346
26 | Cc1cc(=O)n2nc(N3CCCC(C(=O)NCc4ccc(Cl)cc4)C3)sc2n1 (stereo not drawn) | -71.7
27 | CCN(CC)CCCN=Cc1c(O)n(-c2ccc(C)cc2)c(=O)c2ccccc12 | -5.54
28 | O=S(=O)(c1ccccc1)N1CCN=C1SCc1ccc(Cl)c(Cl)c1 | -2.01
29 | Cc1cccc(C(=O)N2CCc3cc(-c4nc(NC(=O)CN5CCCC5)sc4C)ccc32)c1 | -0.886
30 | COc1ccc(Cl)cc1C(=O)CSc1nnnn1C1CCCCC1 | -4.88
31 | O=C(c1ccccc1)c1c2c(cc3sc4ccccc4[n+]13)-c1cccc3cccc-2c13.[Br-] | -76.8
32 | O=P(O)(OCc1ccccc1)OCc1ccccc1 | 12.1
33 | Cc1ccc(-n2c(CC#N)n[nH]c2=S)c(C)c1 | 3.3
34 | COc1ccc(N2CCN(CCCNC(=O)C(=O)c3c(C)n(C)c4ccccc34)CC2)cc1 | -64.1
35 | Cl.Fc1ccc(Nc2nc(N3CCOCC3)c3ccccc3n2)cc1 | -2.91
36 | O=C(NCCCN1CCN(c2ccccc2F)CC1)Nc1ccc(F)cc1 | -66.3
37 | O=C(C[n+]1ccc(/C=C/c2ccccc2)cc1)c1ccc2c(c1)OCCO2.[Br-] | -50.2
38 | O=C(OCC(=O)N(Cc1ccccc1)Cc1ccccc1)c1ccccc1O | 5.67

Row | SMILES | hERG current change (%, negative = inhibition) at 10uM [%]
39 | Cc1[nH]c2ccccc2c(=O)c1CN1CCCCCC1 | -7.41
40 | CCN(CC)c1ccc(C=O)c(OC)c1 | -9.16
41 | Cc1c(C(=O)N2CCCC2)c(S(=O)(=O)Nc2cccc(Br)c2)c(C)n1C | 6.99
42 | c1ccc(CN2CCN(c3nc(-c4ccccc4)nc4ccccc34)CC2)cc1 | 8.72
43 | Cc1ccc(NN2C(=O)C=C(c3ccc(Cl)cc3)C2=O)cc1 | 13.9
44 | CCC(C)(C(=O)NC1CCCCC1)N(CC1CCCO1)C(=O)CNC(=O)c1ccccc1 (stereo not drawn) | 6.13
45 | C[C@@H](NCCc1ccc(O)cc1)[C@@H](O)c1ccc(O)cc1.Cl | -11.5
46 | CCOc1ccccc1C(=O)N1CCC(C(=O)c2ccc(F)cc2)CC1 | -25.2
47 | Cc1ccc(N(CC(=O)N2CCCCC2)S(=O)(=O)c2ccc(C)cc2)cc1 | -20.9
48 | O=C(NCCN1CCOCC1)c1ccc2c(c1)ncn2C1CCCC1 | -6.39
49 | CCOC(=O)C1(C)NC(c2ccco2)C2C(=O)N(c3ccc(C)cc3)C(=O)C21 (stereo not drawn) | 11.3
50 | COc1ccc(C(C(=O)NC2CCCCC2)N2CCC3(CC2)OCCO3)cc1 (stereo not drawn) | -8.32
51 | c1ccc(COc2ccc(-c3csnn3)cc2)cc1 | -3.17
52 | O=C(NCCCn1ccnc1)c1nn2c(C(F)(F)F)cc(-c3ccccc3)nc2c1Cl | -29.6
53 | CCCCOc1cc(C(=O)NCCN(CC)CC)c2ccccc2n1 | -65.9
54 | COc1ccc(N2CC(O)(c3ccc(C)cc3)[N+]3=C2CCCC3)cc1.[Br-] (stereo not drawn) | -38.9
55 | CCCN(CC(=O)Nc1ccccc1OC)C(=O)Cc1ccc2c(c1)CCC2 | -18.1
56 | CCCCCNCc1ccc(OCc2ccc(Cl)nc2)c(OC)c1 | -45.8
57 | COc1cccc(NC(=S)C(C#N)=C2N(C)c3ccccc3N2C)c1 | 4.88
